Data as given in publication PMC12864922, “TDP-43 directly inhibits mRNA accumulation in neurites through modulation of mRNA stability”.
In all, about 9,900 sequences were measured (“r (bound/input frequency ratio)”: median about 0.7, highest 2% from about 6.5 on). The sample as a whole holds a higher share of the highest values than the screen did.

B1: ENSMUSG00000031028.55|Tub (ssRNA)
RNA: GGGAGUUCUACAGUCCGACGAUCGCUUCGAUAUCCGCAUGCUAUGUGCCCCAAGGUCAACACACAUGCCCAGUCCUGGGUCAGUCCCCUGCUGCAGUGGUGUUAUCACACCGGAAAGCCUCUUCACCUGGAGGUACAGAGGGAGAGGAAGCACAAGCCUGGCUGCUGUGGCUCAGCCAUCCACUCAGCCUACGAGUCAGAGACAGUGGGUGUCCCGGGAAGCAGGGGUACAGUGAGUGUGUGUGUAUGUACAGGGCACUCAAGCUGUAUGUAGAAAAAGCUCUGGUGGUCAGCAGAAAGCACUCUCUUGCGGUCGCACUAGUGUGGAAUUCUCGGGUGUCAAGG
B2: ENSMUSG00000042529.483|Kcnj12 (ssRNA)
RNA: GGGAGUUCUACAGUCCGACGAUCGCUUCGAUAUCCGCAUGCUAUCUCUUUGAAUGCUACUGUGUUGAGAUGUGCGUCUCACUGGCCUCUGCCUGCCUCUCCCGCCUGCGGAGCACUUACACUUCCUGGGGCCCCUGCAGCUGGACCAUGUACAGGGCUCCCUGGGGCUUGUCCUCAGGGGCAGAGAAGGACAUGGUGGCAGCAGCACUGAGAACAGGAGCAUGGCCUCUCUCAGACCCCAGGGCAGUCAUUCAGUCUUUUCCAUGGACACUCCCCACCGCUCCACAUACUGCCUCCGCCUCAUCUCUUGCGGUCGCACUAGUGUGGAAUUCUCGGGUGUCAAGG
B3: ENSMUSG00000061578.627|Ksr2 (ssRNA)
RNA: GGGAGUUCUACAGUCCGACGAUCGCUUCGAUAUCCGCAUGCUAAGGGAGCAACCUAUAGGAAAUGCAAAGGCUUAGAGGGGACGGACAGCUCCCUGACCCUGGAUGGCCAGGAAUGGUGCUAGCUAGGGUGUGAGCCAAGCCCUUGAGGCUACUGUGAGUUAUGAGAUGUGUCCAACCCUCAGCCCACAGACUGCAUAUGCCCCAGGACAGCUGUGAAGGUGACCCAAUACAAAAUCGUAAACUAACUUAAAACCAUUAAGGGUUUUUGUUUUGUUGUUGUUUGCUGGCUUUUUGUUUUUUGGCUCUUGCGGUCGCACUAGUGUGGAAUUCUCGGGUGUCAAGG
B4: ENSMUSG00000042529.54|Kcnj12|94:101;234:238 (ssRNA)
RNA: GGGAGUUCUACAGUCCGACGAUCGCUUCGAUAUCCGCAUGCUAGCAAGGAGGUGACUUCUUGGGGUAGGGUUGCUCAGGAGUUAGGGACUCUGCUGGAGGCCUUAGGUGCAGGUCCCAGCCCCGGUGGGAGGAGGCACACAUACUACACUUCAUUGGUUUUUAACUUGGGCAAGACUGUUUACAAACAAAAACAAACAAACAAACAAUCAAAAAAAAAACCCACCCCACAAAACACAAGAAAACAUUAACAGGUGGUUCAAUUUUUAAAAUUCCUGCACACGGGACAGUUGGAAUUCUACUCACUCUUGCGGUCGCACUAGUGUGGAAUUCUCGGGUGUCAAGG
B5: ENSMUSG00000042529.244|Kcnj12|181:185 (ssRNA)
RNA: GGGAGUUCUACAGUCCGACGAUCGCUUCGAUAUCCGCAUGCUAAGAUAGGCUGGCUCCCAGGCACCUUGCUUCAGAUUCCAUGCUAAUUUCUAAUCUAGGAGAUUCCCCUAGGACCCGCUGCAGAGGCAUGGGCUCCUCUGUGGUCCUGGCCAGACCUCUGCCCCCAAAUCUCACUGACUGUUCUAGCCUUGGCCUUGGGGCCUAAGGGUGCAUUCAGCCUGGCACACCUUACCUGCCACUCACCUCUCUAUCUAGUUGUCGAGUCUAGGGAAGGGCAGAGGGUGGGUCCUGGCCACUGGGUGCUCUUGCGGUCGCACUAGUGUGGAAUUCUCGGGUGUCAAGG
B6: ENSMUSG00000031028.132|Tub|108:112;184:189 (ssRNA)
RNA: GGGAGUUCUACAGUCCGACGAUCGCUUCGAUAUCCGCAUGCUAGGGGAUGAUAGGAGUCAUCCAGUAGACUCCCUACAUCAGGGCUCUCAGCAGCCCCAGCACAACACCUAUGACACACACACAGGAUCUAGGUCACCAUUCAAGUAAUGCAUACCUUCAGGAAGAAUGUCCUCUCUGGGAAGACUCAGCUCCCAUUAUUGCCAGCAUGCCAUGAUCAGUGAGGGCACACACCCAUGCUUAGGGGGAUGGCGCAGGGUGAGGGGAGCAGAGGAUAUUUUAGGGCCACAAGAGCUCAGAGGUAGCUCUUGCGGUCGCACUAGUGUGGAAUUCUCGGGUGUCAAGG
B7: ENSMUSG00000032194.60|Kank2 (ssRNA)
RNA: GGGAGUUCUACAGUCCGACGAUCGCUUCGAUAUCCGCAUGCUAAGGGGGGGCAAGAAGAGAAAAUACUGUAUUCUUGAGUCAUUGUUAGGGGAUGGGAGGGGUCAGAAUUCAGUUGCUAAAUUUGAAUGUCACUGGAAUGUUACAGUGUCUAUUGUCUCCUCAUCUUUACAGCAGGUCUCCACAAAGCCUGCUCACCACCCUUUGUCACCUCAUUUCAUUGUCUAGUGUACAAUAGGGUCUUGUCCACUGCCCUCCACCUCCAGACUGUGUCUUCAGGGCCUGGGGUGUCUCUUGUGAUUGCUCUCUUGCGGUCGCACUAGUGUGGAAUUCUCGGGUGUCAAGG
B8: ENSMUSG00000061578.444|Ksr2 (ssRNA)
RNA: GGGAGUUCUACAGUCCGACGAUCGCUUCGAUAUCCGCAUGCUAAAUCCUUCAAGACAGAAGUUUCAGAGGGGAUAGUUCCUUCUAACCUUGUACUGGGACAUCAUCUAUGUCCCCAUCCCCAGAGCUGAAUUAGAGACACCAAGUAGCCUCUUGGGUUGUUUUGUGGGGUGUUCCCCUUGCUGGUCAAAGGAGUGGAAAGCCACCUUGCUGUAAAUGCUCUUGUUUUCUGUAGCAAUCUUGAACUCUUUUUUUUUUUUGUUCGUUUGUUUGUUUGUUUGUUUGUUUGUUUUUUCAAGACAGGGCUCUUGCGGUCGCACUAGUGUGGAAUUCUCGGGUGUCAAGG
B9: ENSMUSG00000058297.11|Spock2|185:189;193:206;215:226;240:246;255:260 (ssRNA)
RNA: GGGAGUUCUACAGUCCGACGAUCGCUUCGAUAUCCGCAUGCUAUGAGGCGGGUGAGGCAGAUGAUGGAGGCUACAUCUGGUAGAUAGCCCUCGACGGCCUCGGCAGGCCAGGGUGCCGACGGCCAGAAAGACAGGCCAGAAGAGACCUGGACAACAGCAGGCAACUUAGCAAAUGGAUCCGGAAGUCAGUGCGGAGGACCCUGGCUCCAGUGGGGGAGGACUGGGGACACACGCUACACACAUACACACAUAUGAGAACACACACAUACAUGUGAGAUGUGACACACACAUGUGAGAACACACCUCUUGCGGUCGCACUAGUGUGGAAUUCUCGGGUGUCAAGG

Biological target: TDP-43 (Homo sapiens, UniProt Q13148 1-414)
Sequence (Q13148 whole entry): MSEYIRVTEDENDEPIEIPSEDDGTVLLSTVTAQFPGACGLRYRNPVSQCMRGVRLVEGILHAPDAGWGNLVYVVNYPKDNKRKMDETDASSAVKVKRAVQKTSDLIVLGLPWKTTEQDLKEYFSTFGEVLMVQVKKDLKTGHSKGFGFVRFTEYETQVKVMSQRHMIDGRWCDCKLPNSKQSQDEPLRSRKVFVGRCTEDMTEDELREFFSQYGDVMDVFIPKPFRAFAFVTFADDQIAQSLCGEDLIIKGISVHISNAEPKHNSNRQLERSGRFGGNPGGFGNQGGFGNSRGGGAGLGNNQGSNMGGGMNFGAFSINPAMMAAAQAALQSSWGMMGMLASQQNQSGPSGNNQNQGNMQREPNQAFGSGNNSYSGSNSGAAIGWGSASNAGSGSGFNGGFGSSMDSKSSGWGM
Experiment: RNA Bind-n-Seq with designed 260-mer pool; 25 mM Tris-HCl, 150 mM KCl, 3 mM MgCl2, BSA (printed 500 mg/mL), 20 units/mL SUPERase IN; pH not stated; 500 nM RNA pool, 1 h, 4 C; TDP-43 5, 50, 500 nM; high values mean tight binding
Conditions: protein: recombinant; tags: SBP (GST cleaved off with PreScission; pGEX-GST-SBP)
Method in brief: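 The incubation lasted 1 h at 4 °C and used 500 nM of an in vitro-transcribed 260-nt 3′ UTR oligo pool with recombinant SBP-tagged TDP-43 at 5, 50 or 500 nM immobilized on streptavidin beads. It took place in 25 mM Tris-HCl, 150 mM KCl, 3 mM MgCl2, BSA and SUPERase IN. Bound RNA was washed, eluted with biotin, converted to cDNA, PCR-amplified and sequenced to give R, each oligo's normalized abundance in the bound sample divided by that in input. Two independent protein batches provided the duplicates.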

| Binder | binding signal |
| --- | --- |
| B1 | 0.773 R (bound/input frequency ratio) |
| B2 | 0.21 R (bound/input frequency ratio) |
| B3 | 0.542 R (bound/input frequency ratio) |
| B4 | 0.46 R (bound/input frequency ratio) |
| B5 | 1.24 R (bound/input frequency ratio) |
| B6 | 0.891 R (bound/input frequency ratio) |
| B7 | 2.47 R (bound/input frequency ratio) |
| B8 | 2.36 R (bound/input frequency ratio) |
| B9 | 2.53 R (bound/input frequency ratio) |
